PubChem BioAssay
Calls of active or inactive are those of the source. Unless noted, how the calls were made is not given here.

How the values were obtained:
[1] = compound effects on lung adenocarcinoma cell viability – A549, calcein-AM fluorescence, 48 h, basal, profiling panel (AID 1162); settings: higher = more signal; further: test concentration not given here
[2] = compound effects on differentiated 3T3-L1 adipocyte viability – cell-based, 3T3-L1 adipocytes, calcein-AM fluorescence, 48 h, basal, profiling panel (AID 1163); settings: 3T3-L1 adipocytes viability, higher = more signal; further: test concentration not given here
[3] = compound effects on hepatocellular carcinoma cell viability – HepG2, calcein-AM fluorescence, 48 h, basal, profiling panel (AID 1164); settings: higher = more signal; further: test concentration not given here
[4] = compound effects on multiple myeloma cell viability – MM1S, calcein-AM fluorescence, 48 h, basal, profiling panel (AID 1165); settings: higher = more signal;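 further: viability of MM1S multiple myeloma cells under basal unstimulated conditions; test concentration not given here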
[5] = calcein-AM signal in unstimulated myeloma cells – cell-based, calcein-AM fluorescence, 48 h, PK04 Diversity Set, profiling panel (AID 1166); settings: RPMI8226 myeloma viability, higher = more signal;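 further: cells grown under basal conditions without added stimulus; test concentration not given here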
[6] = JC-1 mitochondrial signal, unstimulated HepG2 cells – cell-based, JC-1 fluorescence, 24 h, 100 nL compound, profiling panel (AID 1167); settings: HepG2 mitochondrial potential, higher = more signal; further: test concentration not given here
[7] = JC-1 mitochondrial signal, unstimulated adipocytes – cell-based, JC-1 fluorescence, 3T3-L1 adipocytes, 24 h, 100 nL compound, profiling panel (AID 1168); settings: JC-1 mitochondrial fluorescence, higher = more signal, called active from +8 up or from −8 down; further: test concentration not given here
[8] = JC-1 mitochondrial signal, unstimulated myeloma cells – cell-based, JC-1 fluorescence, RPMI8226, 24 h, 100 nL compound, profiling panel (AID 1169); settings: JC-1 mitochondrial potential fluorescence, higher = more signal; further: test concentration not given here
[9] = JC-1 mitochondrial signal, unstimulated MM1S myeloma – cell-based, JC-1 fluorescence, 24 h, 100 nL compound, profiling panel (AID 1170); settings: MM1S mitochondrial potential, higher = more signal; further: test concentration not given here
[10] = resazurin metabolic signal in A549 cells – cell-based, resazurin fluorescence, 24 h, PK04 Diversity Set, profiling panel (AID 1171); settings: A549 viability, higher = more signal, called active from +8 up or from −8 down; further: test concentration not given here
[11] = resazurin metabolic signal in HepG2 cells – cell-based, resazurin fluorescence, 24 h, PK04 Diversity Set, profiling panel (AID 1172); settings: HepG2 viability, higher = more signal; further: test concentration not given here
[12] = budding yeast growth changes without added modifier – OD600, strain BY4716, 24 h, basal condition, primary screen (AID 1173); settings: S. cerevisiae BY4716 growth, OD600, 24 h; higher = more signal, called active from +8 up or from −8 down
[13] = viability profiling in MM1S myeloma cells – cell-based, resazurin fluorescence, basal, 24 h, PK04 Diversity Set, profiling panel (AID 1174); settings: higher = more signal, called active from +8 up or from −8 down; further: test concentration not given here
[14] = target: Dihydroorotate dehydrogenase (quinone), mitochondrial (Plasmodium falciparum (isolate 3D7)) (UniProt Q08210); assay: inhibition of P. falciparum DHODH – biochemical, C-terminal His tag, absorbance 600 nm, primary screen (AID 1175); settings: PfDHODH enzyme, DCIP absorbance 600 nm; higher = more signal, called active from +8 up or from −8 down;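 further: recombinant parasite enzyme with a five histidine tag at its C terminus; test concentration not given here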
[15] = inhibition of PAO1 biofilm formation – strain PAO1, LB-PBS medium, absorbance 600 nm, primary screen (AID 1176); further: test concentration not given here; settings: P. aeruginosa PAO1 growth/biofilm, A600, 12 h; higher = more signal
[16] = growth modulation of vineyard yeast isolate – strain RM11-1a, OD600, basal, 24 h, primary screen (AID 1177);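 further: cultures grown under basal conditions with no added stressor; test concentration not given here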; settings: S. cerevisiae RM11-1a growth, OD600, 24 h; higher = more signal, called active from +8 up or from −8 down
[17] = growth of efflux-deficient E. coli DRC39 – strain DRC39, OD650, 24 h, E. coli filamentation inducers, primary screen (AID 1178);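 further: growth measured as culture turbidity by optical density at 650 nm; test concentration not given here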; settings: E. coli DRC39 acrAB, higher = more signal, called active from +8 up or from −8 down
[18] = growth of efflux-deficient E. coli DRC39 – strain DRC39, OD650, 48 h, E. coli filamentation inducers, primary screen (AID 1179);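 further: screen aims at cell division blockers that make cells filament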; settings: E. coli DRC39 delta-acrAB growth, higher = more signal, called active from +8 up or from −8 down
[19] = viability profiling in RPMI8226 myeloma cells – cell-based, resazurin fluorescence, basal, 24 h, PK04 Diversity Set, profiling panel (AID 1180); settings: higher = more signal;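 further: RPMI8826 multiple myeloma cell line at 5000 cells per well; test concentration not given here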
[20] = target: E3 ubiquitin-protein ligase XIAP (Homo sapiens) (UniProt P98170); assay: small molecules binding XIAP protein – biophysical, small-molecule microarray, fluorescence 635 nm, primary screen (AID 1181); settings: higher = more signal;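 further: score merges 667 nm emission and signal to noise over triplicate slides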
Chain of E3 ubiquitin-protein ligase XIAP (Homo sapiens) (P98170 whole entry, looked up): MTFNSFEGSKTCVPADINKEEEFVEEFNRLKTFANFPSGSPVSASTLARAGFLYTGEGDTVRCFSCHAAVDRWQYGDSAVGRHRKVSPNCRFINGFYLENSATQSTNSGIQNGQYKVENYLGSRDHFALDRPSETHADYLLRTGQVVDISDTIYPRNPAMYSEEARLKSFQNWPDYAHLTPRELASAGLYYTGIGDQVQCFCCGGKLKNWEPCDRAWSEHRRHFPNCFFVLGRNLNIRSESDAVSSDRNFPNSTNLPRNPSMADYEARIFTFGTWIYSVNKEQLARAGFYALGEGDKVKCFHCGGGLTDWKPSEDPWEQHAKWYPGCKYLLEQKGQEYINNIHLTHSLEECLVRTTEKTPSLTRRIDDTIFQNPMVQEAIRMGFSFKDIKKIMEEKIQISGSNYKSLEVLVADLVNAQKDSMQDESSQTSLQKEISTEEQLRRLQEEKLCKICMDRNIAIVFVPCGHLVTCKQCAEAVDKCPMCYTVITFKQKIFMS

Chain of Dihydroorotate dehydrogenase (quinone), mitochondrial (Plasmodium falciparum (isolate 3D7)) (Q08210 whole entry, looked up): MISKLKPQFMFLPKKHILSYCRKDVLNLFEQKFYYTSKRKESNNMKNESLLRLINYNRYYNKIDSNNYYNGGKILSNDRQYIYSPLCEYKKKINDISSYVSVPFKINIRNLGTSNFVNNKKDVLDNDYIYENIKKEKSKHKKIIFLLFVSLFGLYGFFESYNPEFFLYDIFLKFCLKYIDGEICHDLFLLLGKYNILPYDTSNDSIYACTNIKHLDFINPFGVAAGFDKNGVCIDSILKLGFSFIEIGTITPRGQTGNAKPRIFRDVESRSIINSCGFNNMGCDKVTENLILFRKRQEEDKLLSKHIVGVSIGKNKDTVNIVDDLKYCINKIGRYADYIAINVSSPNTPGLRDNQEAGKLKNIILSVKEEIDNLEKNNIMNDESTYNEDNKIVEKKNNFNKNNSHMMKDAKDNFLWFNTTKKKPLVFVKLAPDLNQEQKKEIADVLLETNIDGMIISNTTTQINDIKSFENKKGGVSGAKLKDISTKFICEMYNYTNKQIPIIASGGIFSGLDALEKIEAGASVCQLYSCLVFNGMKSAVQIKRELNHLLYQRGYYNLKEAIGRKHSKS

Structure (SMILES)	z-score [1]	z-score [2]	z-score [3]	z-score [4]	z-score [5]	z-score [6]	z-score [7]	z-score [8]	z-score [9]	z-score [10]	z-score [11]	z-score [12]	z-score [13]	composite z-score [14]	z-score [15]	z-score [16]	z-score [17]	z-score [18]	z-score [19]	composite z-score [20]
COC(=O)[C@@]1(Cc2ccc(OC)cc2)[C@H]2c3cc(C(=O)N4CCCC4)n(Cc4ccc(Cl)c(C(F)(F)F)c4)c3C[C@H]2CN1C(=O)c1ccccc1	-0.305	0.134	0.931	-0.963	-0.741	2.07	0.15 (inactive)	-0.671	-1.63	-0.134 (inactive)	0.27	0.681 (inactive)	-0.267 (inactive)	-0.902 (inactive)	0.135 (inactive)	0.276 (inactive)	-0.88 (inactive)	0.404 (inactive)	-0.859	-0.064
C=CCN1C(=O)[C@]2(O[C@H](CCn3cc([C@H](O)c4ccccc4)nn3)[C@@H]([Si](C)(C)c3ccc(OC)cc3)[C@@H]2C)c2cc(NC(=O)c3ccc(OC)cc3)ccc21	0.268	0.37	-1.87	-2.74	-4.38	3.48	0.517 (inactive)	-1.17	-1.39	-2.43 (inactive)	-1.66	-0.971 (inactive)	-3.65 (inactive)	0.717 (inactive)	1.59 (inactive)	1.11 (inactive)	0.517 (inactive)	0.418 (inactive)	-3.68	-0.02
CC(=O)NCCCC[C@@H]1NC(=O)[C@H]2C[C@@H](C(=O)NCCCCCCNC(=O)CS)[C@@H](c3cccc(OCCO)c3)N2C1=O	-0.769	0.251	-0.644	-0.504	0.236	-1.4	-0.306 (inactive)	0.186	-0.0983	-0.131 (inactive)	-0.0625	0.535 (inactive)	-0.469 (inactive)	0.929 (inactive)	0.339 (inactive)	1.05 (inactive)	0.0843 (inactive)	-0.264 (inactive)	-0.737	0.0593
C=CCC(OC(C)=O)[C@@H]1[C@@H](N(Cc2cccc3ccccc23)C(=O)Cc2ccc(OC)cc2)c2cc(OCCCO)ccc2N1C(=O)Cc1ccc2ccccc2c1 (stereo not given in full)	-0.105	0.759	-0.472	0.0986	-1.36	3	-0.199 (inactive)	-0.226	0.0724	0.719 (inactive)	0.687	0.428 (inactive)	0.504 (inactive)	-0.717 (inactive)	-0.853 (inactive)	-0.372 (inactive)	0.685 (inactive)	0.248 (inactive)	0.4	0.141
CC[C@@H]1C=C(C(=O)O)[C@H](c2ccc(OC)cc2)N1S(=O)(=O)c1ccc(C)cc1	-0.0984	-0.32	-0.183	0.107	-0.23	-0.955	-0.687 (inactive)	-0.168	-0.273	-0.599 (inactive)	-0.896	0.77 (inactive)	-0.675 (inactive)	-1.09 (inactive)	-0.281 (inactive)	-0.391 (inactive)	-0.826 (inactive)	-0.521 (inactive)	-1.16	-0.0286
CCCCCCc1nc(Cc2cc(OC)c(OC)c(OC)c2)cc2c1[Si](C(C)C)(C(C)C)O[C@H]2c1ccccc1	-0.106	-0.267	-0.492	-1.09	-3.49	1.03	-0.462 (inactive)	-0.566	-0.116	2.45 (inactive)	0.915	1.12 (inactive)	-0.111 (inactive)	0.364 (inactive)	0.374 (inactive)	0.202 (inactive)	-0.373 (inactive)	-0.585 (inactive)	-0.83	-0.491
CN(C)CCCCNC(=O)[C@H]1C[C@H]2C(=O)NCC(=O)N2[C@H]1c1ccc(O)cc1	-0.685	0.364	-0.239	0.34	-0.0681	-0.253	-0.324 (inactive)	0.347	-0.371	1.05 (inactive)	1.1	-0.0401 (inactive)	0.917 (inactive)	0.373 (inactive)	-0.599 (inactive)	1.56 (inactive)	0.0662 (inactive)	-0.363 (inactive)	0.511	0.147
CCCC[C@H]1OB(O)C[C@H]2C1=C(COc1ccccc1)C[C@H]1C(=O)C=CC(=O)[C@H]12	0.696	-0.0337	0.176	-3.27	-3.25	-1.59	-0.201 (inactive)	-0.431	-1.08	0.121 (inactive)	-0.149	-5.19 (inactive)	-0.286 (inactive)	-0.973 (inactive)	0.531 (inactive)	-0.179 (inactive)	1.78 (inactive)	0.715 (inactive)	0.262	0.0264
C=CC[C@]1(C(=O)NCC(O)CO)COC(c2ccc(OCCCO)cc2)=N1 (stereo not given in full)	-0.188	-0.191	-0.323	-0.244	0.146	-0.512	-0.604 (inactive)	0.00774	-0.307	-0.106 (inactive)	-0.25	0.369 (inactive)	-0.772 (inactive)	0.233 (inactive)	2.29 (inactive)	1.33 (inactive)	-0.34 (inactive)	-0.471 (inactive)	-0.412	-0.266
